Test results from PubChem BioAssay (NCI).
Compounds without any hit were thinned out: in the full panel of roughly 83,000, 20% have a hit.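 In brief: 96-well plates, 48 h treatment, single concentration, percent growth endpoint.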 A number with no mark means an inactive call. Rule for the calls: active = growth percent below 10; inactive = the rest.

What follows are molecules tested on HOP-62 NSCLC (assay: NCI-60 one-dose screen, 48 h (100 = growth as untreated, 0 = no growth, -100 = all killed)). Details: 1 µM.

Compound	growth
CC/C(=C(\c1ccc(O)cc1)c1ccc(OCCN(C)C(=O)COCCNC(=O)Cc2ccc3c(c2)CN([C@@H]2CCC(=O)NC2=O)C3=O)cc1)c1ccccc1	72%
CC/C(=C(\c1ccc(O)cc1)c1ccc(OCCN(C)C(=O)CCOCCNC(=O)c2ccc3c(c2)CN([C@@H]2CCC(=O)NC2=O)C3=O)cc1)c1ccccc1	95.1%
CC/C(=C(/c1ccc(O)cc1)c1ccc(OCCN(C)C(=O)COCCOCCNC(=O)c2ccc3c(c2)CN([C@@H]2CCC(=O)NC2=O)C3=O)cc1)c1ccccc1	93.4%
CC/C(=C(/c1ccc(O)cc1)c1ccc(OCCN(C)C(=O)CCOCCNC(=O)Cc2ccc3c(c2)CN([C@@H]2CCC(=O)NC2=O)C3=O)cc1)c1ccccc1	82.5%
CC/C(=C(/c1ccc(O)cc1)c1ccc(OCCN(C)C(=O)COCCOCCNC(=O)Cc2ccc3c(c2)CN([C@@H]2CCC(=O)NC2=O)C3=O)cc1)c1ccccc1	91.6%
CC/C(=C(\c1ccc(O)cc1)c1ccc(OCCNC)cc1)c1ccccc1	97.8%
